Screening data (PubChem)
S2 tox: Viability Counterscreen for Primary qHTS for Inhibitors of ATXN expression; S2 cells (HEK-293 line with an ATXN2-luciferase reporter) viability, CellTiter-Fluor protease fluorescence, 24 h; AID 651635, 2014; 400,000 compounds, 0.49% hits; Potency, µM (series often up to 56.7 µM), most hits filed as cytotoxic; note: nearly all actives have a fitted effect of over 40% in size
TGFb inhibitor: qHTS for Inhibitors of TGF-b. HepG2 CAGA-GFP TGF-b/SMAD3 reporter, GFP fluorescence, 18 h; TGF-beta stimulated, 500 pg/mL final. Potency, µM (highest dose often 46.1 µM), hits mostly inhibitors. 410,000 compounds, 1.2% hits. AID 588855, 2011; note: nearly all actives have a fitted effect of over 65% in size
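Inhibition of TGF-beta-driven CAGA-GFP reporter expression in HEPG2 cells is measured by cellular GFP fluorescence after 18 h stimulation with 500 pg/mL recombinant TGF-beta in 1% FBS medium at 37 degrees C.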
VP16 counter: VP16 counterscreen qHTS for inhibitors of ROR gamma transcriptional activity. Drosophila S2 Gal4-VP16 UAS-luciferase, luminescence, 20 h. Potency, µM (highest dose often 53.6 µM), hits mostly inhibitors. 310,000 compounds, 3.5% hits;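 note: Gal4-VP16 expression switched on by copper sulfate through the metallothionein promoter; nearly all actives have a fitted effect of over 50% in size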
HepG2 tox: qHTS for Inhibitors of TGF-b: Cytotox Counterscreen; 410,000 compounds, 0.76% hits; Potency, µM (top dose mostly 46.1 µM), hits mostly cytotoxic; AID 588856, 2011; HepG2 CAGA-GFP viability, ATP luminescence, 18 h
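CellTiter-Glo luminescence gave cytotoxicity after 18 hours at 37 degrees C. The cells were HepG2 CAGA-GFP in 1% FBS DMEM, stimulated with 500 pg/mL TGF-beta after compound addition. %Activity was normalised to no-cell wells (complete cell-killing) and DMSO (no toxicity), and curves were fitted and classified.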
ATXN2 expr inh: Primary qHTS for Inhibitors of ATXN expression; HEK-293 ATXN2-luciferase reporter, luminescence, 24 h; Potency, µM (top dose mostly 57 µM), most hits filed as inhibitors; 360,000 compounds, 0.72% hits; note: nearly all actives have a fitted effect of over 55% in size
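qHTS (up to 57 uM final) was run with 24 h compound exposure of reporter cells at 37 °C. Each well was multiplexed: SteadyGlo luminescence measured ATXN2-luciferase expression after a fluorogenic Gly-Phe-AFC viability readout (25 uM final).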
RORgamma inh: qHTS for inhibitors of ROR gamma transcriptional activity. Nuclear receptor ROR-gamma (Mus musculus), P51450. Drosophila S2 Gal4-RORgamma UAS-luciferase reporter, 20 h. Potency, µM (doses to about 53.6 µM), hits mostly inhibitors. 310,000 compounds, 5.4% hits; note: nearly all actives have a fitted effect of over 60% in size
Target sequence (P51450 whole entry, looked up, the tested form may be a part): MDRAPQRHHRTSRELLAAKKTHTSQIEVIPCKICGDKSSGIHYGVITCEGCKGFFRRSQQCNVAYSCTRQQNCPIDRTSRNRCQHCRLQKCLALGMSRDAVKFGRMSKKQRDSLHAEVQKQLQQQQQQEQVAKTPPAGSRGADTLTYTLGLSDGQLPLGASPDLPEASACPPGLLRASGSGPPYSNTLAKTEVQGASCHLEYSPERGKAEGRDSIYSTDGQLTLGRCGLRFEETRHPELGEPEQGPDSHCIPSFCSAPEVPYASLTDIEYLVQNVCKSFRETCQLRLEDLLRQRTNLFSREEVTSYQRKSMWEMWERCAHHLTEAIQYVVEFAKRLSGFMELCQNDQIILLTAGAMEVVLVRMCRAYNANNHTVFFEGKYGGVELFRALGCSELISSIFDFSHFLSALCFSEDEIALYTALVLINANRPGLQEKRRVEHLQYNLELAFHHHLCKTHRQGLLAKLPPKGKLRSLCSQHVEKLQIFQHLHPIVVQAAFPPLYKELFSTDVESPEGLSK
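Read-out: Photinus luciferase luminescence; inhibitors lower reporter signal. Insect Schneider cells with Gal4-ROR gamma fusion under metallothionein promoter, UAS reporter; 700 uM final copper sulfate induction, 20 hr, ambient temperature.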
Large screens that a line does not name were inactive. Only some compounds are listed: those with a hit (about 6.3% of all), similar ones and a draw of the others. Calls come from the whole dose curve; as a rule, active = well fitted curve in the direction sought with a large enough effect; inconclusive = small, poorly fitted or top-dose-only effect, or another doubt; inactive = no such curve, though single readings can be large; an effect the other way counts as inactive or inconclusive.

Oc1ccccc1C=NNC(=S)Nc1ccc(F)cc1	ATXN2 expr inh inconclusive (no result: VP16 counter, RORgamma inh)
COc1cc(C)c(NC(=S)Nc2cccc(Cl)c2)cc1OC	RORgamma inh inconclusive
CCOC(=O)/C(=C\c1ccc(Cl)cc1)c1nc2sc(C)c(C)c2c(=O)[nH]1	TGFb inhibitor inconclusive, VP16 counter 11µM, HepG2 tox 8.9µM, ATXN2 expr inh inconclusive, RORgamma inh inconclusive (no result: S2 tox)
Cc1ccc(NC(=O)c2ccc(-n3nncc3-c3ccccc3)cc2)cc1	none (no result: S2 tox, VP16 counter, ATXN2 expr inh, RORgamma inh)
C=C1C(=O)[C@@]23[C@H](O)C[C@@H]4C(C)(C)CC[C@H](O)[C@]4(C)[C@@H]2C[C@H](O)[C@@H]1[C@H]3O	S2 tox 18µM, TGFb inhibitor 13µM, VP16 counter 3.2µM, RORgamma inh 2.5µM
COc1ccc(NC(=S)/N=C(\N)Nc2nc(C)c3ccc(C)cc3n2)cc1	S2 tox 16µM, VP16 counter 2µM, ATXN2 expr inh inconclusive, RORgamma inh 0.63µM
CC(Nc1cccc2ccccc12)C(=O)N/N=C/c1ccc([N+](=O)[O-])cc1 (configuration not stated)	TGFb inhibitor inconclusive, VP16 counter 14µM, RORgamma inh 13µM
C=CCNC(=S)NNC(=O)c1cccnc1	RORgamma inh inconclusive
COc1cc(C(=O)NC(C)CCc2ccccc2)cc(OC)c1OC (configuration not stated)	none
CCOc1ccc(C(=O)CSCCC(=O)O)cc1	VP16 counter 0.32µM, ATXN2 expr inh inconclusive, RORgamma inh 0.28µM
CCN(CC)c1ccc(/C=N/NC(=O)c2ccoc2C)c(O)c1	TGFb inhibitor inconclusive, VP16 counter 3.55µM, RORgamma inh 0.501µM
COCC(=O)Nc1cc(C(=O)N2CCCC(C(N)=O)C2)cc2nc(-c3ccccc3)n(C)c12 (configuration not stated)	none (no result: TGFb inhibitor, VP16 counter, HepG2 tox, ATXN2 expr inh, RORgamma inh)
CC1(c2ccc3ccccc3c2)NC(=O)N(CC(=O)NCc2cccs2)C1=O (configuration not stated)	RORgamma inh inconclusive (no result: ATXN2 expr inh)
CSc1nnc(NC(=O)c2cc(=O)c3cc(C)cc(C)c3o2)s1	S2 tox 25µM, VP16 counter inconclusive
CCCNC(=O)c1cc(C2CCCCN2C(=O)c2ccccc2)on1 (configuration not stated)	none (no result: VP16 counter, RORgamma inh)
CC1=NN(C(N)=S)C(=O)C1N=Nc1cccc(C)c1 (configuration not stated)	TGFb inhibitor 1.8µM (no result: ATXN2 expr inh)
CCCCCCCC1=CC2=C(Cl)C(=O)C(C)(OC(C)=O)C(=O)C2=CN1C (configuration not stated)	none (no result: S2 tox, TGFb inhibitor, HepG2 tox, ATXN2 expr inh)
CC1=CN2C(c3cccc([N+](=O)[O-])c3)=NON(c3ccc(C)cn3)C2C=C1 (configuration not stated)	none (no result: VP16 counter, RORgamma inh)
O=c1[nH]c2ccc(Cl)cc2c(-c2ccccc2)c1SC(=S)N1CCOCC1	TGFb inhibitor 13µM, VP16 counter 4.5µM, RORgamma inh 1µM
COc1cc(NC(=S)NC(=O)C(C)C)ccc1NC(=O)c1cc2ccccc2o1	none (no result: ATXN2 expr inh)
CC(C)CNC(=S)NC(=O)c1ccc(F)cc1	VP16 counter inconclusive, RORgamma inh 7.94µM
S=C(NCc1ccccc1)NCc1cccc(CNC(=S)NCc2ccccc2)c1	TGFb inhibitor inconclusive
N#C/C(=C\c1ccc(OCc2ccc(C(=O)O)cc2)cc1)C(=O)N1CCOCC1	VP16 counter inconclusive, ATXN2 expr inh 8.91µM, RORgamma inh inconclusive
C/C(=N\NC(=O)c1ccccc1F)c1ccc(C#N)cc1	none
COc1ccc(NS(=O)(=O)c2ccc3c(c2)OCCO3)cc1OC	VP16 counter 7.08µM, RORgamma inh inconclusive
Cc1ccc(Cc2ccc(C(=O)NNC(N)=S)o2)cc1	RORgamma inh 10µM
Cc1ccc(C)c(Nc2nn3c(=O)c4ccc(C(=O)NCc5ccccc5)cc4nc3s2)c1	S2 tox inconclusive, ATXN2 expr inh inconclusive (no result: VP16 counter, RORgamma inh)
CCCCCC(=O)N/N=C(\C)c1ccc(NC(=O)c2ccco2)cc1	none
COc1ccc(C(=O)Nn2c(SCC(=O)N3CCC(C)CC3)nc3ccccc3c2=O)cc1	VP16 counter 10µM, ATXN2 expr inh inconclusive, RORgamma inh 10µM
C/C(=N\Nc1ccccc1)c1cc2ccccc2oc1=O	VP16 counter inconclusive
CCN1C/C(=C/c2ccc(N3CCOCC3)cc2)C(=O)/C(=C/c2ccc(N3CCOCC3)cc2)C1	VP16 counter inconclusive, ATXN2 expr inh 22.4µM, RORgamma inh inconclusive (no result: S2 tox)
Cc1cc(C)n(-c2nc3ccccc3c(=O)n2OCCOc2ccccc2)n1	VP16 counter 14µM, RORgamma inh inconclusive
CCOc1ccc(CCNC(=O)Cn2c(-c3cccs3)cc3ccccc32)cc1	none (no result: VP16 counter, RORgamma inh)
CCn1c(SCC(=O)N/N=C/c2ccc(OC)c(OC)c2)nc2ccccc21	none
C[C@@]12CCC[C@H]1[C@@H]1CC[C@H]3C[C@@H](O)CC[C@]3(C)[C@H]1CC2	S2 tox 25µM (no result: TGFb inhibitor, VP16 counter, HepG2 tox, RORgamma inh)
